From PubChem BioAssay (NCI)
Compounds without any hit were thinned out: in the full panel of roughly 79,000, 15% have a hit. Values without a mark were called inactive. Activity calls are given as the source filed them. Cut-off read from the data, not from the text of the source: active = growth inhibition above about 70%; inactive = the rest.

Legend:
[1] = NCI Yeast Anticancer Drug Screen. Data for the rad50 strain (AID 155);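 note: 0% = growth of vehicle-only cultures of the same strain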; conditions: S. cerevisiae rad50 strain growth inhibition, hits give high values
How it was run: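 Genetically altered yeast (DNA repair pathway); compound treatment; growth inhibition vs vehicle ctrl.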

[2] = NCI Yeast Anticancer Drug Screen. Data for the mec2-1 strain (AID 157); conditions: S. cerevisiae mec2-1 strain, hits give high values
How it was run: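 Strain: mec2-1 (DNA repair/cell cycle alteration). Compound exposure, then growth measured; inhibition expressed relative to vehicle.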

[3] = NCI Yeast Anticancer Drug Screen. Data for the sgs1 mgt1 strain (AID 161);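 note: 0% = growth of cultures given vehicle only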; conditions: S. cerevisiae sgs1 mgt1 strain, hits give high values
How it was run: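 Mutant yeast exposed to compound; growth scored against vehicle-only wells.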

[4] = NCI Yeast Anticancer Drug Screen. Data for the cln2 rad14 strain (AID 165);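 note: 0% = growth equal to vehicle treated cultures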; conditions: S. cerevisiae cln2 rad14 strain, hits give high values
How it was run: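 Compounds are applied to the cln2 rad14 yeast strain, and growth is then compared with that of vehicle-treated cultures to give inhibition.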

[5] = NCI Yeast Anticancer Drug Screen. Data for the bub3 strain (AID 167); conditions: S. cerevisiae bub3 mutant strain, hits give high values
How it was run: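 Yeast carrying a defined mutation is treated with each compound, and growth is compared with that of vehicle-exposed cells to give inhibition.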

[6] = NCI Yeast Anticancer Drug Screen. Data for the mlh1 rad18 strain (AID 175); conditions: S. cerevisiae mlh1 rad18 strain growth inhibition, hits give high values
How it was run: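 Read-out is yeast growth inhibition, calculated against vehicle-only controls. The compound was applied to a strain engineered with DNA damage repair alterations.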

[7] = at 5.0 µM (retest, dose inferred, filed as 0.5)
[8] = at 50.0 µM (retest, dose inferred, filed as 5.0)

SMILES | growth inhibition [1, 7] | growth inhibition [1, 8] | growth inhibition ([1]; at 50.0 µM) | growth inhibition [2, 7] | growth inhibition [2, 8] | growth inhibition ([2]; at 50.0 µM) | growth inhibition [3, 7] | growth inhibition [3, 8] | growth inhibition ([3]; at 50.0 µM) | growth inhibition [4, 7] | growth inhibition [4, 8] | growth inhibition ([4]; at 50.0 µM) | growth inhibition [5, 7] | growth inhibition [5, 8] | growth inhibition ([5]; at 50.0 µM) | growth inhibition [6, 7] | growth inhibition [6, 8] | growth inhibition ([6]; at 50.0 µM)
CC(=O)c1c(CO[N+](=O)[O-])n([O-])c2ccccc2[n+]1=O | 11% | 60% | 69.4% | 7% | 20% | 13.6% | 13% | 40% | 42.5% | -1% | 17% | 22% | -1% | -4% | 15.7% | 1% | 33% | 45.9%
CC(=O)ON=C1C=CC(=C(C#N)c2ccccc2)C=C1 | 44% | 99% (active) | 97.2% (active) | 41% | 100% (active) | 99.1% (active) | 46% | 100% (active) | 64.1% | 88% (active) | 100% (active) | 98.2% (active) | 72% (active) | 100% (active) | 66.3% | 49% | 99% (active) | 99.5% (active)
CCCCCCCNCCCCCC | 64% | 92% (active) | 67.7% | 20% | 69% | 63.8% | 73% (active) | 93% (active) | 84.7% (active) | 28% | 86% (active) | 68.3% | 75% (active) | 97% (active) | 67.1% | 78% (active) | 94% (active) | 48.6%
CC1=NC(C)=C(/C(C)=N/NC(=O)c2ccccc2O)C(C)/C1=C(/C)NNC(=O)c1ccccc1O (configuration not stated) | 16% | 16% | 74.7% (active) | 12% | 12% | 75% (active) | -1% | -1% | 81.1% (active) | -2% | -2% | 62% | -3% | -3% | 82.8% (active) | 2% | 2% | 80% (active)
O=c1cccccc1[O-].O=c1cccccc1[O-].O=c1cccccc1[O-].[Sm+3] | 33% | 33% | 91.7% (active) | 19% | 19% | 92.5% (active) | 21% | 21% | 90.5% (active) | 17% | 17% | 90.2% (active) | 11% | 11% | 93% (active) | 14% | 14% | 90.4% (active)
ON=C1c2ccccc2-c2ccccc21 | 8% | 58% | 54.2% | 2% | 21% | -3.05% | 2% | 30% | 41.5% | -12% | -6% | -68.6% | -4% | 9% | 30.9% | 9% | 58% | 71.7% (active)
CC1(C)N=C(N)N=C(N)N1c1cccc(CCCCC(=O)CCl)c1 | 15% | 89% (active) | 95.8% (active) | 0% | 72% (active) | 95% (active) | -5% | 79% (active) | 95.9% (active) | -5% | 62% | 81.6% (active) | -5% | 51% | 86.7% (active) | -18% | 91% (active) | 97.8% (active)
CCc1c(Nc2ccccc2C)[nH]c(N)nc1=S | -2% | -32% | -6.6% | -2% | -7% | 5.35% | -1% | -7% | 12.4% | -7% | -15% | -7% | -4% | 8% | 77.2% (active) | -1% | -7% | -12.4%
Cc1c2ccnc(C(N)=O)c2c(C)c2c1[nH]c1ccccc12 | 9% | 90% (active) | 76.1% (active) | 12% | 98% (active) | 48.1% | 7% | 84% (active) | 38.6% | 11% | 79% (active) | 47.1% | 7% | 97% (active) | 56.1% | 12% | 97% (active) | 73.9% (active)
Cc1cccc(C[P+](c2ccccc2)(c2ccccc2)c2ccccc2)c1 | 76% (active) | 97% (active) | 90.3% (active) | 67% | 99% (active) | 93.1% (active) | 58% | 99% (active) | 93.3% (active) | 32% | 98% (active) | 91.9% (active) | 71% (active) | 99% (active) | 92.2% (active) | 76% (active) | 98% (active) | 90.3% (active)
CCN(CC)CCNCc1ccccc1 | -157% | -178% | -7.3% | -49% | -57% | -1.15% | -64% | -67% | 10.9% | -62% | -66% | 38.7% | -70% | -86% | 5.45% | -139% | -119% | 1.8%
COc1ccc(C2C3=C(CCC(CN(C)C)C3=O)OC3=C2C(=O)C(CN(C)C)CC3)cc1 (configuration not stated) | -17% | -7% | -35.5% | -3% | -1% | 4.1% | -20% | -5% | -20.6% | -1% | 1% | 44.7% | -17% | -17% | -3.5% | -13% | -7% | 21.1%
COc1ccc(-c2c(C#N)c(-c3ccc(C)cc3)n(NS(=O)(=O)c3ccc(C)cc3)c(=O)c2C#N)cc1 | -2% | 55% | 71.3% (active) | -2% | 70% (active) | 68.7% | -3% | 44% | 84.7% (active) | -5% | 68% | 64.1% | 4% | 65% | 79.4% (active) | -2% | 62% | 83.6% (active)
O=S(=O)(O)c1cc2ccccc2c(O)c1N=Nc1ccccc1 | 1% | 97% (active) | -33.1% | -1% | 98% (active) | -16% | 1% | 98% (active) | -3.25% | -16% | 97% (active) | 31.1% | -1% | 98% (active) | -0.1% | 2% | 98% (active) | 7.6%
FC(F)(F)C(C1=NC(C(F)(F)F)(C(F)(F)F)N=C(N2CCOCC2)O1)C(F)(F)F | 24% | 33% | 24.8% | 16% | 28% | 71.8% (active) | 20% | 48% | 30.4% | 26% | 45% | 60.4% | 36% | 80% (active) | 13.6% | 51% | 66% | 39.6%
CNC(=N)c1ccc(NC(=N)c2ccc(NC(=O)c3ccc(C(=O)Nc4ccc(C(=N)Nc5ccc(C(=N)NC)cc5)cc4)cc3)cc2)cc1 | 74% (active) | 54% | 70.2% (active) | 81% (active) | 57% | 51% | 52% | 61% | 53.8% | 47% | 42% | 11.7% | 79% (active) | 74% (active) | 46.6% | 87% (active) | 69% | 87.5% (active)
CC(C)/C(Cl)=N\OC(=O)Nc1ccc(S(N)(=O)=O)cc1 | 15% | 30% | 12.7% | 26% | 28% | 18.8% | 2% | -23% | 68% | 21% | 33% | 45% | 7% | 26% | 77.2% (active) | 22% | 38% | -38.8%
COc1ccc(C(c2cc3c(cc2O)OCO3)N2CCOCC2)cc1OC (configuration not stated) | -2% | 39% | 77.5% (active) | -5% | 59% | 86.5% (active) | -2% | 43% | 96.5% (active) | 0% | 12% | 67.5% | -5% | 41% | 98% (active) | -2% | 35% | 70.7% (active)
O=C1N[C@H]2[C@H](CS[C@H]2CCCCC(=O)N(CCP(c2ccccc2)c2ccccc2)CCP(c2ccccc2)c2ccccc2)N1 | 2% | 41% | 59.4% | 1% | 27% | 16.4% | 11% | 47% | -5.85% | 9% | 23% | -18.8% | 16% | 34% | 7.8% | -15% | 8% | -26.7%
